PubChem BioAssay
Values without a mark were called inactive. Active and inactive are the calls of the source.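 Rule for the calls: active = inhibition above 50%; inactive = the rest.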

Assay: HepG2 cytotoxicity, primary screen, cytotoxicity control for P. falciparum antimalarial project, cell-based, ATP luminescence (AID 2303);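 note: 0% = DMSO wells and 100% = digitonin-killed cells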
Conditions: HepG2 viability, 24-48 h, at 10 µM, hits give high values

Going from `CN1CCN(CCCN(Cc2ccc(-c3cccc(CNCc4ccc5c(c4)OCO5)c3)cc2)C(=O)NC2CCCCC2)CC1` to `CN1CCN(CCCN(Cc2ccc(-c3cccc(CNC4CCCC4)c3)cc2)C(=O)/C=C/c2ccccc2)CC1`, the inhibition rises from 31% to 36%.

Going from `Cc1[nH]c(C)c(-c2ccc(CCc3ccc(F)cc3F)cc2)c(=O)c1Cl` to `CCCCc1ccc(-c2ccc(-c3c(C)[nH]c(C)c(Br)c3=O)cn2)cc1`, the inhibition falls from 5% to -7%.

First: Cc1cc(OCCCN2CCC(NS(=O)(=O)c3cccc(Br)c3)CC2)c2ccccc2n1
Second: COc1ccc2nccc([C@@H](O)CN3CCC(NC(=O)c4cc5ccccc5[nH]4)CC3)c2c1
The inhibition of the first is higher: 28% for the first, 19% for the second.

Compared with `CC(C)NCc1ccc(-c2cccc(NC(=O)c3cccc(C#N)c3)c2)cc1`, `O=C(NCc1cccc(F)c1)Nc1cccc(-c2ccc(-c3nc4ccc(F)cc4[nH]3)cc2)c1` is higher in inhibition: 9% for the first, 46% for the second.

Compared with `CC(C)C[C@H](NC(=O)c1cc2ccccc2s1)C(=O)N[C@H]1CCN(Cc2ccc(OCCN3CCNCC3)c3ccccc23)C1`, `COc1cc(NC(=O)c2sc(-c3ccc(Cl)cc3)cc2NC(=O)CN2CCCC2)ccc1OCCN1CCCC1` is lower in inhibition: 43% for the first, 29% for the second.

Compared with `Cc1ccc(C(=O)Nc2ccc(Cl)c(N3CCN(CCc4ccccc4)CC3)c2)cc1`, `Cc1ccc(C(C(=O)Nc2ccc(N3CCNCC3)c(Cl)c2)c2ccccc2)cc1` (stereo not given) is higher in inhibition: 17% for the first, 23% for the second.

Compared with `COc1cc(C(=O)N2CC[C@@H](CCN3CCC4(CC3)CN(S(C)(=O)=O)c3ccccc34)C[C@H]2Cc2ccc(Cl)c(Cl)c2)cc(OC)c1OC`, `COc1cc(C(=O)NC2CCN(Cc3ccccc3)CC2)ccc1-c1cc2cc(Cl)c(Cl)cc2[nH]1` is higher in inhibition: 29% for the first, 33% for the second.

Going from `Cc1ccc2c(NN=CC=Cc3ccccc3)cc(C)nc2c1` to `Cc1cc(NN=Cc2ccccn2)c2cc(C(F)(F)F)ccc2n1`, the inhibition falls from 3% to -10%.

Compared with `Cc1cccc2[nH]c(-c3cccc(-c4ccc(NC(=O)Cc5ccon5)cc4)c3)nc12`, `CS(=O)(=O)c1ccc(CNCc2ccc(-c3cccc(-c4nc5ccc(F)cc5[nH]4)c3)cc2)cc1` is lower in inhibition: 34% for the first, 33% for the second.

Compared with `O=C(NCCc1ccc(Cl)c(Cl)c1)C1CCCN(C(=O)c2ccc(O)c(-c3ccc(Cl)c(Cl)c3)c2)C1` (stereo not given), `CC(C)(C)c1ccc(CN2CCCCC(NC(=O)c3cc(-c4cccc(Cl)c4)cs3)C2)cc1` (stereo not given) is higher in inhibition: -9% for the first, 11% for the second.

Going from `CCCc1cc(Cc2cnc(N)nc2N)cc(CCC)c1OCCCCCC(=O)OCC` to `COc1cc(Cc2cnc(N)nc2N)cc(OCCCCC2SC(=O)NC2=O)c1OC` (stereo not given), the inhibition falls from 12% to -9%.

Compared with `COc1cc(NC(=O)C(c2ccc(Cl)cc2)C(C)C)cc(OC)c1` (stereo not given), `COCC(C)n1c(SCC(=O)Nc2cc(C(F)(F)F)ccc2Cl)nc2ccccc2c1=O` (stereo not given) is lower in inhibition: 5% for the first, 3% for the second.

Compared with `CC(C)(C)C1CC(=O)C[C@@H]2C(=O)N(c3ccc(Br)cc3)C(=O)[C@H]12` (stereo not given in full), `CC(C)(C)c1ccc(NC(=O)c2cccc(CN3CCN(Cc4cccc(O)c4)CC3)c2)cc1` is higher in inhibition: -2% for the first, 28% for the second.

First: COc1ccc(O)c(C(=O)c2cc(C(=O)NC3CCCCC3)c(=O)n(C3CCCCC3)c2)c1
Second: COc1cc2c(C3CCN(CC4CCC(NC(=O)/C=C/c5ccc(Cl)c(Cl)c5)CC4)CC3)c[nH]c2cn1 (stereo not given)
The inhibition of the first is lower: 8% for the first, 44% for the second.

Going from `COc1ccc(-n2cc(CNCCCn3ccnc3)c(-c3cccc(F)c3)n2)cc1` to `COc1ccc2nccc([C@@H](O)CN3CCC(NCc4nc5cc(F)ccc5o4)CC3)c2c1`, the inhibition falls from 21% to 14%.

First: N=C(N)c1cc(Br)cc(NC(=O)Nc2cc(Br)cc(C(=N)N)c2)c1
Second: CC(=O)Oc1c(C2CCN(CCCCNC(=O)c3ccc(NC(=O)c4ccc(Cl)cc4)cc3)CC2)ccc2ccccc12
The inhibition of the first is lower: 0% for the first, 24% for the second.

Compared with `O=[N+]([O-])c1ccc(Nc2nc(NN=Cc3ccc(-c4ccc([N+](=O)[O-])cc4)o3)nc(Nc3ccccc3)n2)cc1`, `CCCCCC(=O)N1CCOC(CCN2CCc3c(c4ccccc4n3C)C2)(c2ccc(Cl)c(Cl)c2)C1` (stereo not given) is higher in inhibition: -9% for the first, 24% for the second.

In the case of `COc1ccc(OCCCCON2C(N)=NC(N)=NC2(C)C)cc1`, the inhibition is reported as 54% (active).
With `COc1cc(CNCCCCCCNCc2cc(OC)cc3ccccc23)c2ccccc2c1` the inhibition was 57% (active).
With `OCCN1CCN(Cc2ccc(-c3ccc(-c4nc5ccc(C(F)(F)F)cc5[nH]4)s3)cc2)CC1` the inhibition was 65% (active).
With `NC1=NC2(CCCCC2)N(OCCCOc2cccc3ccccc23)C(N)=N1` the inhibition was 67% (active).
For `O=C(Nc1ccsc1)Nc1cccc(-c2cccc(-c3nc4ccc(C(F)(F)F)cc4[nH]3)c2)c1`, the inhibition was 76% (active).
In the case of `COc1ccccc1NC(=O)Nc1ccc(-c2ccc(-c3nc4c(C)cccc4[nH]3)s2)cc1`, the inhibition is reported as 71% (active).
